Data from the supplement of paper PMC10981050.
Where a name gives a salt, the structure may show the parent alone.

What follows are molecules tested on MOLM14 (assay: cell viability relative to vehicle control; higher = less cytotoxic). Settings: 10 µM; SRSF2 genotype: SRSF2 P95H/wt.
How it was run: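 Mutant clones made by CRISPR editing and their isogenic wild-type counterparts, from four leukaemia lines, were exposed to a single 10 µM dose of each library compound for 48 h. The supernatant was then removed and CellTiter-Glo luminescence was read. Viability was reported as percent of the on-plate vehicle control.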

| SMILES | cell viability [%] |
| --- | --- |
| COc1cc(C=O)c([N+](=O)[O-])cc1OC | 95.8 |
| CCOc1ccccc1OCCN[C@H](C)Cc1ccc(OC)c(S(N)(=O)=O)c1 [Tamsulosin hydrochloride] | 98.5 |
| O=C1CC(=O)c2c(Cl)c(Cl)c(Cl)c(Cl)c21 | 95.3 |
| CO/N=C(\C(=O)N[C@@H]1C(=O)N2C(C(=O)O)=C(CSC(=O)c3ccco3)CS[C@H]12)c1csc(N)n1 [Ceftiofur hydrochloride] | 91.5 |
| CC1=CC(=O)CC(C)(C)C1=O [Ketoisophorone] | 101 |
| CO[C@@]12[C@H](COC(N)=O)C3=C(C(=O)C(C)=C(N)C3=O)N1C[C@@H]1N[C@@H]12 [Mitomycin C] | 0.73 |
| O=c1cc(-c2ccc(O)c(O)c2)oc2cc(O)cc(O)c12 [Luteolin] | 53 |
| Cc1cc(C2CCCCC2)n(O)c(=O)c1 [Ciclopirox ethanolamine] | 8.86 |
| N[C@@H]1CN(c2c(F)cc3c(=O)c(C(=O)O)cn([C@@H]4C[C@@H]4F)c3c2Cl)CC12CC2 [Sitafloxacin hydrate] | 105 |
| COCCCN1CCC(NC(=O)c2cc(Cl)c(N)c3c2OCC3)CC1 [Prucalopride] | 87.3 |
| COc1cc2nc(N3CCCC3)nc(NCCCCCN3CCCC3)c2cc1OC | 0.26 |
| O=C(O)c1ccc2c(c1)C(=O)c1ccccc1C2=O [Anthraquinone-2-carboxylic Acid] | 102 |
| C[C@@H]1O[C@@H]1P(=O)(O)O [fosfomycin tromethamine] | 103 |
| CCCCCCCCCC[C@H](C(=O)O)[C@]1(C(=O)O)CCC(=O)O1 [Spiculisporic Acid] | 98.8 |
| CC1(C)CCC2(C(=O)O)C(O)CC3(C)C(=CCC4C5(C)CC(O)C(O)C(C)(CO)C5CCC43C)C2C1 (stereo not given) [Polygalacic acid] | 109 |
| C[C@H]1[C@H](NC(=O)/C(=N\OC(C)(C)C(=O)O)c2csc(N)n2)C(=O)N1S(=O)(=O)O [Aztreonam (Azactam, Cayston)] | 103 |
| C#C[C@]1(O)CC[C@H]2[C@@H]3CCc4cc(O)ccc4[C@H]3CC[C@@]21C [Ethinyl Estradiol] | 82.4 |
| CC(C)COc1ccc(CNC(=O)N(Cc2ccc(F)cc2)C2CCN(C)CC2)cc1 [Pimavanserin] | 0.25 |
| Oc1cc(O)c2c(c1)OC(c1ccc(O)c(O)c1)C(O)C2 (single isomer, unassigned; (+)) [(+)-Catechin hydrate] | 104 |
| Cc1ccc([C@@H]2O[C@H](CO)[C@@H](O)[C@H](O)[C@H]2O)cc1Cc1ccc(-c2ccc(F)cc2)s1 [Canagliflozin] | 102 |

| SMILES | cell viability [%] |
| --- | --- |
| Nc1ncnc2c1c(-c1cnc3[nH]ccc3c1)nn2C1CCCC1 | 9.21 |
| COc1ccc(-c2oc3c(CC=C(C)C)c(O)cc(O)c3c(=O)c2O[C@@H]2O[C@@H](C)[C@H](O)[C@@H](O)[C@H]2O)cc1 [Baohuoside I] | 87.8 |
| OC1CCC(Oc2cccc3cnc(Nc4ccc5nc[nH]c5c4)nc23)CC1 (stereo not given) | 1.38 |
| CC(C)(C)c1[nH]cnc1/C=c1\[nH]c(=O)/c(=C/c2ccccc2)[nH]c1=O [NPI-2358 (Plinabulin)] | 1.68 |
| CN(C)C(=O)c1ccc(S(=O)(=O)c2ccc(NC(=O)C(C)(O)C(F)(F)F)c(Cl)c2)cc1 (stereo not given) | 78.4 |
| CN(C)C(=O)COC(=O)Cc1ccc(OC(=O)c2ccc(NC(=N)N)cc2)cc1 [Camostat Mesilate (FOY-305)] | 106 |
| C[C@@H]1COC(Nc2ccc3ncnc(Nc4ccc(OCc5nccs5)c(Cl)c4)c3c2)=N1 [Varlitinib] | 91.7 |
| CCOC(=O)[C@H](CCc1ccccc1)N[C@H]1CS[C@H](c2cccs2)CN(CC(=O)O)C1=O [Temocapril HCl] | 99.7 |
| Nc1ccn([C@H]2CC[C@@H](CO)O2)c(=O)n1 [Zalcitabine] | 105 |
| OCCOCCN1CCN(Cc2cccc(Oc3ccccc3)c2)CC1 | 94.5 |
| CC(C)[C@H]1CC[C@H](C(=O)N[C@H](Cc2ccccc2)C(=O)O)CC1 [Nateglinide (Starlix)] | 97.9 |
| Nc1ccc(O)c(C(=O)O)c1 [Mesalamine (Lialda)] | 87.3 |
| NCCCCCN [Cadaverine] | 95.9 |
| CN[C@@H](C)C(=O)N[C@H](C(=O)N1CCC[C@H]1c1nc(C(=O)c2ccc(F)cc2)cs1)C1CCCCC1 | 58.3 |
| Nc1[nH]c(=O)ncc1Br [5-Bromocytosine] | 104 |
| COc1nc(C)cnc1NS(=O)(=O)c1cccnc1-c1ccc(-c2nnco2)cc1 [Zibotentan (ZD4054)] | 100 |
| CC(=CCNc1ncnc2nc[nH]c12)CO [Trans-Zeatin] | 98.3 |
| CCCCCCCCOc1ccccc1C(=O)Nc1ccc(C(=O)OCC[N+](C)(CC)CC)cc1 [Otilonium Bromide] | 76.7 |
| CCCCCCCC/C=C\CCCCCCCCCCCC(=O)O [Erucic acid] | 104 |
| C=C1C(=O)[C@]23[C@H](O)[C@H]1CC[C@H]2[C@@]12CO[C@]3(O)[C@@H](O)[C@@H]1C(C)(C)CC[C@@H]2O [Oridonin (Isodonol)] | 9.97 |
